{
  "source": "PubChem BioAssay (NCI)",
  "note": "This is part of a sample that, as a whole, favours compounds with a hit. Of some 83,000 tested, about 20% had one in any assay.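 Cells were grown in 96-well plates and exposed to the test compound at a single concentration for 48 hours; results are reported as percent growth, with values below 10 considered active.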 Activity calls are given as the source filed them.",
  "data": [
    {"test_system": "MDA-MB-468 breast", "test": "NCI-60 one-dose screen, 48 h (100 = growth as untreated, 0 = no growth, -100 = all killed)", "details": "10 µM unless noted", "values": [
      {"smiles": "C=CCc1cc(Nc2c3ccc(Cl)cc3nc3ccc(OC)cc23)cc(CN(CC)CC)c1O", "growth": "-19.1% (active)"},
      {"smiles": "C#CCOc1ccc2ncnc(N3CCC(NC(=O)CCl)CC3)c2c1", "growth": "15.4% [8.25 µM] (inactive)"},
      {"smiles": "C/C(=N\\NC(=O)Nc1ccccc1)c1nnn(-c2ccc([N+](=O)[O-])cc2)c1C", "growth": "104% (inactive)"},
      {"smiles": "OB(O)c1ccccc1", "growth": "110% (inactive)"},
      {"smiles": "CCOC(=O)C1C(=O)C=C(c2ccccc2)CC1c1sc(N(C)Cc2ccccc2)nc1Cl", "note": "(stereo not given)", "growth": "80.9% (inactive)"},
      {"smiles": "Cc1ccc(-c2nc3c(c(-c4ccccc4)nn3-c3ccccc3)c(-c3ccc(O)cc3)c2C#N)cc1", "growth": "52.7% (inactive)"},
      {"smiles": "Nc1nc(-c2ccc(Cl)cc2)nc2c1sc(=S)n2-c1ccccc1", "growth": "27.3% (inactive)"},
      {"smiles": "Cc1ccc2c(C)c3c(ccc4ccccc43)c[n+]2c1", "growth": "-42.1% (active)"},
      {"smiles": "O=C(Nc1ccccn1)[C@H](O)[C@@H](O)C(=O)N1CCOCC1", "growth": "119% (inactive)"},
      {"smiles": "CC1O[C@@H]2C[C@@](O)([C@H]1O)n1c3ccccc3c3c4c(c5c6ccccc6n2c5c31)C(=O)NC4=O", "note": "(stereo not given in full)", "growth": "3.51% (active)"},
      {"smiles": "N#CC1=C(/N=C/c2ccccc2)Oc2c(ccc3ccccc23)C1c1ccccc1", "note": "(stereo not given)", "growth": "6.43% (active)"},
      {"smiles": "CCN(CCO)CCNc1ccc(C)c2sc3cc(Cl)ccc3c(=O)c12", "growth": "-47.7% (active)"},
      {"smiles": "CCCc1c(CC)c(=N)c2ccccc2n1C", "growth": "58.7% (inactive)"},
      {"smiles": "COc1ccc(CN2CCc3c(Cl)nc(N)nc3C2=O)c(OC)c1", "growth": "12% [100 µM] (inactive)"},
      {"smiles": "CN1CCc2c(sc3nc4n(-c5ccc(Cl)cc5)cnn4c(=O)c23)C1", "growth": "81.7% (inactive)"},
      {"smiles": "COc1cccc2nc(Nc3cccc(NC(=O)c4cc(N5CCOCC5)cc(C(F)(F)F)c4)c3)ccc12", "growth": "67.3% (inactive)"},
      {"smiles": "C#CCOc1cccc(Nc2ncnc3c(NC(=O)C=C)cccc23)c1", "growth": "-15.2% (active)"},
      {"smiles": "COC1=CC(=O)C[C@@H](C)[C@]12Oc1c(Cl)c(OC)cc(OC)c1C2=O", "growth": "76.8% (inactive)"},
      {"smiles": "C=C(C)CCC(C)N1CCC(N2CCC(C(=O)NCCc3ccccc3)CC2)CC1", "note": "(stereo not given)", "growth": "48.4% (inactive)"},
      {"smiles": "Cc1cc(=O)c2cc3nc(-c4cccnc4)oc3c(Br)c2o1", "growth": "96.4% (inactive)"},
      {"smiles": "Oc1c(C(Nc2ccccc2Br)c2ccccc2)ccc2cccnc12", "note": "(stereo not given)", "growth": "-4% (active)"},
      {"smiles": "C#C[C@]1(O)CC[C@H]2[C@@H]3CC=C4c5sc(Nc6cc(Cl)ccc6OC)nc5CC[C@]4(C)[C@H]3CC[C@@]21C", "growth": "4.64% (active)"},
      {"smiles": "O=S(=O)(Cc1cccc2c(CS(=O)(=O)c3ccc(Cl)cc3)cccc12)c1ccc(Cl)cc1", "growth": "97% (inactive)"},
      {"smiles": "COc1cccc2c1[C@H](OC)[C@]13O[C@@]1(C2=O)[C@H](O)[C@H](C)[C@@](O)(C(=O)[C@@H]1O[C@H]1C)[C@@H]3O", "growth": "-40.5% (active)"},
      {"smiles": "Cc1nn(-c2ccc(Br)cc2)c2nc(CCl)[nH]c(=O)c12", "growth": "94% (inactive)"},
      {"smiles": "O=c1[nH]c(Cc2nc3ccccc3s2)nc2cc(Br)ccc12", "growth": "92.4% (inactive)"},
      {"smiles": "COc1ccc(/C=C2\\CCc3ccccc3C2=O)cc1", "growth": "76.7% (inactive)"},
      {"smiles": "COc1cc(Nc2ncnc(Nc3ccc4c(n3)NC(=O)C(C)(C)O4)n2)cc(OC)c1OC", "growth": "-24.5% (active)"},
      {"smiles": "COC12C=C/C(=C(/C(=O)OCc3ccccn3)C(=O)CCCCCCCCC3(OC)C=C/C(=C(/C(=O)OCc4ccccn4)C(=O)CCCCCCCC1)O3)O2", "growth": "-32.5% (active)"},
      {"smiles": "C=CCn1cc(-c2nc3ccccc3s2)c2cc(-c3ccc4c5c(cccc35)C(=O)N(CCO)C4=O)ccc21", "growth": "96% (inactive)"},
      {"smiles": "Cc1cn(-c2cc(NC(=O)c3cccc(C#Cc4cccc5[nH]nc(N)c45)c3)cc(C(F)(F)F)c2)cn1", "growth": "67.7% (inactive)"},
      {"smiles": "COc1ccc(C(=O)C2OC3=C(C(=O)CC(C)(C)C3)C2c2cccc(Oc3ccccc3)c2)cc1", "note": "(stereo not given)", "growth": "94.3% (inactive)"},
      {"smiles": "O=C1OC(=O)C2C1CC=CC2c1ccccc1", "note": "(stereo not given)", "growth": "93.3% (inactive)"},
      {"smiles": "Cc1ccc(/C=C/C(=O)c2ccc(NC(=O)CSc3nc4c([nH]3)c(=O)n(C)c(=O)n4C)cc2)c(C)c1", "growth": "34.1% (inactive)"},
      {"smiles": "COc1ccc(-c2cc(-c3cccs3)n(N=O)c(=O)c2C#N)cc1", "growth": "99.5% (inactive)"},
      {"smiles": "COc1ncc(F)c(OC)n1", "growth": "98.7% (inactive)"},
      {"smiles": "Cn1c2ccccc2c2nn(Cc3ccccc3)c(=O)nc21", "growth": "106% (inactive)"},
      {"smiles": "O=C(CSc1nc2ccc([N+](=O)[O-])cc2[nH]1)Nc1cccc(Cl)c1", "growth": "-10.4% (active)"},
      {"smiles": "CC(C)(C)CC(C)(C)c1ccc(OCCOCC[N+](C)(C)CC(=O)[O-])cc1", "growth": "108% (inactive)"},
      {"smiles": "COc1ccc(C(=O)O)cc1.[Ag]", "growth": "93.9% (inactive)"}
    ]}
  ]
}
